The supplement of paper PMC10849652
Of roughly 8,800 targets only a part is listed; those with a hit were picked by preference. About 0.5% of all pairs of compound and target were hits. Unmarked numbers belong to inactive results.

Experiments:
Test in all cases: log2 fold change, soluble protein after heating vs DMSO (PISA); higher = thermal stabilisation; K562 lysate, 10 uM; active = over 0.2 and 3.5 SD of the protein, either way, in both replicates (recomputed)
[1] = compound: NCC(=O)Nc1ccc(-n2nc(C(F)(F)F)cc2-c2ccc3c(ccc4ccccc43)c2)cc1
How it was run: (§1)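 K562 pellets were dounce-homogenised in PBS pH 7.4 containing 1 mM MgCl2, and the crude extract, at 1 mg/mL protein, was exposed to 10 μM compound for 30 min. Aliquots were heated for 3 min across 48°C-58°C, pooled, brought to 0.5% NP-40 at 4°C and spun at 21,000xg for 90 min, with the supernatant taken as soluble protein. TMTpro 16plex LC-MS/MS with equalised channel sums quantified that protein. Values are log-two fold changes in thermal stability relative to solvent controls, taken from duplicates.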

vorinostat = compound: O=C(CCCCCCC(=O)Nc1ccccc1)NO [vorinostat]
How it was run: as §1

silmitasertib = compound: O=C(O)c1ccc2c(c1)nc(Nc1cccc(Cl)c1)c1ccncc12 [silmitasertib]
How it was run: as §1

[2] = compound: O=C1NC(=O)C(c2cnc3ccccn23)=C1c1cn2c3c(cc(F)cc13)CN(C(=O)N1CCCCC1)CC2
How it was run: as §1

entospletinib = compound: c1cn2cc(-c3ccc4cn[nH]c4c3)nc(Nc3ccc(N4CCOCC4)cc3)c2n1 [entospletinib]
How it was run: as §1

Chain of UniProt Q9NP73 (Q9NP73 whole entry, looked up): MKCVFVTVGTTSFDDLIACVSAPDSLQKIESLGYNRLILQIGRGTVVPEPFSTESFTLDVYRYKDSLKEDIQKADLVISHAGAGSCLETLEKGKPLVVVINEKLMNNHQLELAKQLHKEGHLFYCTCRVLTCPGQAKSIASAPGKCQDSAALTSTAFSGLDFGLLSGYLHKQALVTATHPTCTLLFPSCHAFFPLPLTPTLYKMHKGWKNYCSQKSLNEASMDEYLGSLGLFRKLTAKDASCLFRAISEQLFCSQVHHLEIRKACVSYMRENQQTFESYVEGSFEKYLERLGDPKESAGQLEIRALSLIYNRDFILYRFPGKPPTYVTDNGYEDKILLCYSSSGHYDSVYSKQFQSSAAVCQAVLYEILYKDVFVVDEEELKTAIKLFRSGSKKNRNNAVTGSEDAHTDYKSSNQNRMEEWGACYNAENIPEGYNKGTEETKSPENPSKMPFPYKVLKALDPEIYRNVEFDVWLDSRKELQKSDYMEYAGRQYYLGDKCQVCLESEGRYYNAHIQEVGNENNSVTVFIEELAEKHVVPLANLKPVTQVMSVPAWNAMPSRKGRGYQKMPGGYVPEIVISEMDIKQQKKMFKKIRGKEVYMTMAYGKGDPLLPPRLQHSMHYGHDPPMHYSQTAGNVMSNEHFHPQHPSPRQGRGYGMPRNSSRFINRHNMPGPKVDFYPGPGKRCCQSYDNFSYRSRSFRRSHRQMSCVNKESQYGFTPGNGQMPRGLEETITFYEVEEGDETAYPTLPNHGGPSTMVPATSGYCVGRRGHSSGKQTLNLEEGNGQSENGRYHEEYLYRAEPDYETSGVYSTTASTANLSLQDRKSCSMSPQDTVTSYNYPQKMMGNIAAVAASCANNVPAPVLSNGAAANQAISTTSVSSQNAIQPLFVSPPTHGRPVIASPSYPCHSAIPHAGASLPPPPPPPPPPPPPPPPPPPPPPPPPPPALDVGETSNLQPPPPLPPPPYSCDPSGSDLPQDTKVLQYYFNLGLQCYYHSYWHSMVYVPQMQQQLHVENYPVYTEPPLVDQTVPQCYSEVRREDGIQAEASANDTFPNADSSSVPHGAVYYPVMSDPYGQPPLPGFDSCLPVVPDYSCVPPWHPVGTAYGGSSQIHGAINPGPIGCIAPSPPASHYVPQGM
Chain of UniProt Q562R1 (Q562R1 whole entry, looked up): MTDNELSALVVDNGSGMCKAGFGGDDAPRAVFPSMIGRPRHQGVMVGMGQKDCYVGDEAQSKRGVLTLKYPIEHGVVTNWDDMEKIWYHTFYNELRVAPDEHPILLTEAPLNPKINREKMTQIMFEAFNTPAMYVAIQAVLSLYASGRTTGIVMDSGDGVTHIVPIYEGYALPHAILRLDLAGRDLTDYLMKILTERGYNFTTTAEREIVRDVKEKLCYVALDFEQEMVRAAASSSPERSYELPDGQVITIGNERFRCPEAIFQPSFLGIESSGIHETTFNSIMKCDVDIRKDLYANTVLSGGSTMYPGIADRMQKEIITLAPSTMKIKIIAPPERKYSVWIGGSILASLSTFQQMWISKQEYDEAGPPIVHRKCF
Chain of UniProt O43182 (O43182 whole entry, looked up): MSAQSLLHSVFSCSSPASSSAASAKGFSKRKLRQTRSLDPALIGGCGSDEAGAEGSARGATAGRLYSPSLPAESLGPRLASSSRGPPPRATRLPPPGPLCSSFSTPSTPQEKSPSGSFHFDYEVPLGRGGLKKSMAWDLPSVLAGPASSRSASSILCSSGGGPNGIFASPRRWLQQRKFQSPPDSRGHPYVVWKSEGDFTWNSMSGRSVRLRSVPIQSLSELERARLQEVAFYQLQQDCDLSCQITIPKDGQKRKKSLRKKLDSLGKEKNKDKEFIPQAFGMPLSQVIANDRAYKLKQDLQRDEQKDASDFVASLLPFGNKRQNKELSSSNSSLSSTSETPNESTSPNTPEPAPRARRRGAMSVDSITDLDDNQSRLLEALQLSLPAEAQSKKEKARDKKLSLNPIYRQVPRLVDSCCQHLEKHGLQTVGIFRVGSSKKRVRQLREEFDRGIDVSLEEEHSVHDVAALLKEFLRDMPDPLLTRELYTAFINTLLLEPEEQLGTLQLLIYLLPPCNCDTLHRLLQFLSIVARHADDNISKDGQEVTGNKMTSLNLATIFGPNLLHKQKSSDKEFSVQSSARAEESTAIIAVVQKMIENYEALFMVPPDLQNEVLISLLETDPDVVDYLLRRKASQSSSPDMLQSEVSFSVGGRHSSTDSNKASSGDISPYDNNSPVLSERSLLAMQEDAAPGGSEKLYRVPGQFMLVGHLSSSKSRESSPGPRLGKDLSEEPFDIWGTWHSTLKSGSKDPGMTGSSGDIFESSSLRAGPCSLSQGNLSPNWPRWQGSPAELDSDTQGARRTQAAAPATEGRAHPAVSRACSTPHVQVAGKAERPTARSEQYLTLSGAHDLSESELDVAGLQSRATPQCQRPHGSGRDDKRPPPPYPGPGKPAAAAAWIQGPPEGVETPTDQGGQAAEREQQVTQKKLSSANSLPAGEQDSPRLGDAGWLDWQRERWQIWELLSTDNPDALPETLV
Chain of UniProt P09110 (P09110 whole entry, looked up): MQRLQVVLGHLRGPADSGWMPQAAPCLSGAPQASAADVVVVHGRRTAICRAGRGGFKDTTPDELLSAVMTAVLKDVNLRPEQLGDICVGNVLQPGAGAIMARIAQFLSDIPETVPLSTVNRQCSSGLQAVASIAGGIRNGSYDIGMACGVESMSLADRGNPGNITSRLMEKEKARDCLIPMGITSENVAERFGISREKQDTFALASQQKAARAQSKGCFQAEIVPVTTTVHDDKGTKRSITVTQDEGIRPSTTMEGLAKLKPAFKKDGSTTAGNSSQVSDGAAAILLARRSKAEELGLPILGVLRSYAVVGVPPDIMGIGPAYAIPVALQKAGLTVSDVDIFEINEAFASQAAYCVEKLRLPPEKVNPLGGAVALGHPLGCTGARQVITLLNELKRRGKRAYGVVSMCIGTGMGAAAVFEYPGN
Chain of UniProt Q9NRW3 (Q9NRW3 whole entry, looked up): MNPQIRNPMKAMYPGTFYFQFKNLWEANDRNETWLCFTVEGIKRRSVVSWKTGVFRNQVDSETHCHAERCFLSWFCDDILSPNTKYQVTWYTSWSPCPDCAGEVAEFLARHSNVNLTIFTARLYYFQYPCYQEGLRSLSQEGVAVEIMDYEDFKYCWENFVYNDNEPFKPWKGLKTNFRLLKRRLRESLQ
Chain of UniProt Q9NXW9 (Q9NXW9 whole entry, looked up): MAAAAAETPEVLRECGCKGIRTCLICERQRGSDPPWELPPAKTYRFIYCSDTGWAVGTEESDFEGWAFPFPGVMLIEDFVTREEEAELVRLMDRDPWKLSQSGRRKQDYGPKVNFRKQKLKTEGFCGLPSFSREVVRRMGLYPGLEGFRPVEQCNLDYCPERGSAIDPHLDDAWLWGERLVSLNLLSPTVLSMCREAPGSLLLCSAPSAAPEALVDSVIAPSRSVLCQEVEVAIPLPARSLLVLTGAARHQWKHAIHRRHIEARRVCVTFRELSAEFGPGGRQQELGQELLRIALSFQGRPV
Chain of UniProt P30837 (P30837 whole entry, looked up): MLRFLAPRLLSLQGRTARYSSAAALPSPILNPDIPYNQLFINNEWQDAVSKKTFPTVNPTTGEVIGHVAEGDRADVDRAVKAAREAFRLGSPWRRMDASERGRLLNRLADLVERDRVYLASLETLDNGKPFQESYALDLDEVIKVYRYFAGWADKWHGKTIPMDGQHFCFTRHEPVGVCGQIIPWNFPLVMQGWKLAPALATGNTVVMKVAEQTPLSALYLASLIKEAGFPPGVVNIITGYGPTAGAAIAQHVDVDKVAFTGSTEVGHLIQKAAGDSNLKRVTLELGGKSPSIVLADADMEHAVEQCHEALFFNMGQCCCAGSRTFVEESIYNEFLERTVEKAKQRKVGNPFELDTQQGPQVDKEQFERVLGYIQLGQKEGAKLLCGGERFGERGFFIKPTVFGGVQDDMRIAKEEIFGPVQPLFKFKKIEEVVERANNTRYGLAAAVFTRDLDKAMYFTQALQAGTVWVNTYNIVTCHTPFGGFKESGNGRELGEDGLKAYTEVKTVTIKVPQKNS
Chain of UniProt Q12797 (Q12797 whole entry, looked up): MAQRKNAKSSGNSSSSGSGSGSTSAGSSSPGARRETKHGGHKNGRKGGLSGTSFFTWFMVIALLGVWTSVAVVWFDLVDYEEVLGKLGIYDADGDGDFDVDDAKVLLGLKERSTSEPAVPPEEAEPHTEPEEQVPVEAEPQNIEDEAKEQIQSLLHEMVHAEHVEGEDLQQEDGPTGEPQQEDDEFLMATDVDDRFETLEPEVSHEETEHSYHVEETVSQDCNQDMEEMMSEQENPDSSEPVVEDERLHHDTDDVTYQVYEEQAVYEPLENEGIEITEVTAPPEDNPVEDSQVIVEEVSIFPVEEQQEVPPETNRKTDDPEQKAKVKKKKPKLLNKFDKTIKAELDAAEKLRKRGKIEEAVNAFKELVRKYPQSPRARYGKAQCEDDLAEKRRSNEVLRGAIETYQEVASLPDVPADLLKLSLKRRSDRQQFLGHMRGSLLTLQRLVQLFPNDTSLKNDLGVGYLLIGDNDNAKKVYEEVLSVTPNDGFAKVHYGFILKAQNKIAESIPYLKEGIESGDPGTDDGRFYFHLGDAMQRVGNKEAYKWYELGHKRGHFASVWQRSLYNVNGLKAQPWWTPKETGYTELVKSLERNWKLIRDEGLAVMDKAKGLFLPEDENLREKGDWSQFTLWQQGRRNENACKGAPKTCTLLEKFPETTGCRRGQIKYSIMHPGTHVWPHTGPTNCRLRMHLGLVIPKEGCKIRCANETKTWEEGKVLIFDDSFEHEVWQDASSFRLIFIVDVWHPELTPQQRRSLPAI

Target | log2 fold change [1] | log2 fold change (vorinostat) | log2 fold change (silmitasertib) | log2 fold change [2] | log2 fold change (entospletinib)
ACAA1 (UniProt P09110) | -0.005 | -0.332 (active) | -0.039 | 0.033 | 0.038
ACTBL2 (UniProt Q562R1) | -0.116 | -0.154 | 0.039 | 0.019 | -0.083
ASPH (UniProt Q12797) | 0 | 0.131 | -0.008 | 0.029 | -0.016
ALG13 (UniProt Q9NP73) | -0.027 | -0.339 (active) | -0.01 | 0.014 | -0.082
ARHGAP6 (UniProt O43182) | 0.058 | -0.346 (active) | 0.089 | 0.025 | 0.004
ARHGEF1 (UniProt M0QZR4) | 0.019 | -0.392 (active) | 0.023 | 0.004 | 0.003
ALKBH4 (UniProt Q9NXW9) | 0.061 | 0.264 (active) | -0.032 | -0.088 | -0.012
APOBEC3C (UniProt Q9NRW3) | 0.055 | -0.278 (active) | 0.043 | -0.066 | -0.007
ALDH1B1 (UniProt P30837) | 0.027 | 1.15 (active) | -0.051 | -0.022 | 0.033
